# Reference: the supplement of paper PMC10849652
# About 7,900 targets were measured; listed, in parts, are those with a hit and a random draw of the rest. About 0.6% of all pairs of compound and target were hits. A number with no mark means an inactive call.
# Tests used:
# Experiment in all cases: log2 fold change, soluble protein after heating vs DMSO (PISA); higher = thermal stabilisation; K562 cells, 10 uM, 30 min; active = over 0.2 and 3.5 SD of the protein, either way, in both replicates (recomputed)
# bafetinib = compound: Cc1ccc(NC(=O)c2ccc(CN3CC[C@H](N(C)C)C3)c(C(F)(F)F)c2)cc1Nc1nccc(-c2cncnc2)n1 [bafetinib]
# Method in brief: (§1)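 K562 cells at 2×10^6 cells/mL were treated for 30 min with 10 μM compound, and aliquots were heated for 3 min over 48°C-58°C before pooling. Extraction used PBS with 0.5% NP-40 at 4°C, and soluble protein was the supernatant after 21,000xg for 90 min, measured by TMTpro 16plex LC-MS/MS with channel sums equalised. Thermal stability values, relative to control samples and from duplicates, are log2 fold changes.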
# [1] = compound: Cc1cccc(CC(=O)N2CCc3c2ccc(-c2cn(C)c4ncnc(N)c24)c3F)n1
# Method in brief: as §1
# nilotinib = compound: Cc1cn(-c2cc(NC(=O)c3ccc(C)c(Nc4nccc(-c5cccnc5)n4)c3)cc(C(F)(F)F)c2)cn1 [nilotinib]
# Method in brief: as §1
# [2] = compound: Cc1nc(Nc2n[nH]c3c2CN(C(=O)N[C@H](CN(C)C)c2ccccc2)C3(C)C)c2sccc2n1
# Method in brief: as §1
# dasatinib = compound: Cc1nc(Nc2ncc(C(=O)Nc3c(C)cccc3Cl)s2)cc(N2CCN(CCO)CC2)n1 [dasatinib]
# Method in brief: as §1
# [3] = compound: Cc1ncc(-c2ccnc(Nc3ccc(S(C)(=O)=O)cc3)n2)n1C(C)C
# Method in brief: as §1
# [4] = compound: Cn1cc(-c2ccc3c(c2)CCN3C(=O)Cc2cccc(C(F)(F)F)c2)c2c(N)ncnc21
# Method in brief: as §1
# [5] = compound: Cn1cc(-c2ccc3nnc(C(F)(F)c4ccc5ncccc5c4)n3n2)cn1
# Method in brief: as §1
# tipifarnib = compound: Cn1cncc1[C@@](N)(c1ccc(Cl)cc1)c1ccc2c(c1)c(-c1cccc(Cl)c1)cc(=O)n2C [tipifarnib]
# Method in brief: as §1
# mubritinib = compound: FC(F)(F)c1ccc(/C=C/c2nc(COc3ccc(CCCCn4ccnn4)cc3)co2)cc1 [mubritinib]
# Method in brief: as §1
# Sequence of UniProt Q8IUR7 (Q8IUR7 whole entry, looked up): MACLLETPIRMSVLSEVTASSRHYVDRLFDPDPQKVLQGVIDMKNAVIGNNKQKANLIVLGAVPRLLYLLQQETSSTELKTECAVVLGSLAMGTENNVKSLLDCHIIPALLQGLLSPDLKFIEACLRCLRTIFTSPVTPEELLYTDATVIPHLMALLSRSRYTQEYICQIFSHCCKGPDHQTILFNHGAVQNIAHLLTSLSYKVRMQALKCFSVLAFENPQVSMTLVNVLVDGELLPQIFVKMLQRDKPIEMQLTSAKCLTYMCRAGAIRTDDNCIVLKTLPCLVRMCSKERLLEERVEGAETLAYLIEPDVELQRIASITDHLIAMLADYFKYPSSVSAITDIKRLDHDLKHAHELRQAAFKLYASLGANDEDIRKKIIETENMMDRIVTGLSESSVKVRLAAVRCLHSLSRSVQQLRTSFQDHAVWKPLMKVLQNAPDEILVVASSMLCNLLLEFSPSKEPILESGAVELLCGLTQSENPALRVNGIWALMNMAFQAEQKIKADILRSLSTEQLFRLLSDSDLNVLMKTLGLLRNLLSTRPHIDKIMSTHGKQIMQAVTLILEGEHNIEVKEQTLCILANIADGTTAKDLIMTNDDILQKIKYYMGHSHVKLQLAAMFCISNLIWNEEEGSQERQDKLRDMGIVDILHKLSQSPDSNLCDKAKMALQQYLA
# Sequence of UniProt Q14457 (Q14457 whole entry, looked up): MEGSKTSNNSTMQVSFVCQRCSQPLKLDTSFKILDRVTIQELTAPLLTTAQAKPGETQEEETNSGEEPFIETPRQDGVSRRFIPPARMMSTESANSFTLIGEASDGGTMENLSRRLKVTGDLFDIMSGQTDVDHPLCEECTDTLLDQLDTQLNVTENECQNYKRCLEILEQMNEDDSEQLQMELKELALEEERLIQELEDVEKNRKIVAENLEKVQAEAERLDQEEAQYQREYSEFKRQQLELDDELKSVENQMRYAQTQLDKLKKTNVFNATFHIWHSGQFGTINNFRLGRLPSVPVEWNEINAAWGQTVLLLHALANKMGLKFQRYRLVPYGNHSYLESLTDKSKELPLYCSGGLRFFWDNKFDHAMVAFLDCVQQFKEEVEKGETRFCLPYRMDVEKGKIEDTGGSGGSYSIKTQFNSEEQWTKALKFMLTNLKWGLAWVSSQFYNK
# Sequence of UniProt Q66PJ3 (Q66PJ3 whole entry, looked up): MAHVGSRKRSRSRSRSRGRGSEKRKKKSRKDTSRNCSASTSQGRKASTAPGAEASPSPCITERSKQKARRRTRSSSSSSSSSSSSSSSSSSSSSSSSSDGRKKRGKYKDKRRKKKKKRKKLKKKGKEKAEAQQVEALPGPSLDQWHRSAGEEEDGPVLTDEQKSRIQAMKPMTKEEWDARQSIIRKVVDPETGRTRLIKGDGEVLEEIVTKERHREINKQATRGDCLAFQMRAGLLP
# Sequence of UniProt O43823 (O43823 whole entry, looked up): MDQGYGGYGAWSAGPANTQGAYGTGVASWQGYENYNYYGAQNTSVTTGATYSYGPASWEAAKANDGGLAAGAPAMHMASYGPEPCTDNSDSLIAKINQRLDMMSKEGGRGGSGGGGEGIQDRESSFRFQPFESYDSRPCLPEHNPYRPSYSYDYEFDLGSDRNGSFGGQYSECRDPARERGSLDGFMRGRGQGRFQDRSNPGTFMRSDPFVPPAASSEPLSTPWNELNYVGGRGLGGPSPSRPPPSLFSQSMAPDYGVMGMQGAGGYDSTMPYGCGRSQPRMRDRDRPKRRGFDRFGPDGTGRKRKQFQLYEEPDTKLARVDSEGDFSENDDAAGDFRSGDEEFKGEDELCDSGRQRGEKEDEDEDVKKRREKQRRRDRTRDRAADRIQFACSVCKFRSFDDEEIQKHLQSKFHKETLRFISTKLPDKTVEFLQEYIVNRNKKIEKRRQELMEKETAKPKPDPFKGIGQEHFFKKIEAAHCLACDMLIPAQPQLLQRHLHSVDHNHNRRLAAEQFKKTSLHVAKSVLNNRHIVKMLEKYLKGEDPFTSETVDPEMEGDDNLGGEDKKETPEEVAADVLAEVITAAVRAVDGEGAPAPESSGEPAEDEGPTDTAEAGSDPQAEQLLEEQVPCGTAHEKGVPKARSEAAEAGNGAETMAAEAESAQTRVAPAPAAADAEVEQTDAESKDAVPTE
# Sequence of UniProt Q15059 (Q15059 whole entry, looked up): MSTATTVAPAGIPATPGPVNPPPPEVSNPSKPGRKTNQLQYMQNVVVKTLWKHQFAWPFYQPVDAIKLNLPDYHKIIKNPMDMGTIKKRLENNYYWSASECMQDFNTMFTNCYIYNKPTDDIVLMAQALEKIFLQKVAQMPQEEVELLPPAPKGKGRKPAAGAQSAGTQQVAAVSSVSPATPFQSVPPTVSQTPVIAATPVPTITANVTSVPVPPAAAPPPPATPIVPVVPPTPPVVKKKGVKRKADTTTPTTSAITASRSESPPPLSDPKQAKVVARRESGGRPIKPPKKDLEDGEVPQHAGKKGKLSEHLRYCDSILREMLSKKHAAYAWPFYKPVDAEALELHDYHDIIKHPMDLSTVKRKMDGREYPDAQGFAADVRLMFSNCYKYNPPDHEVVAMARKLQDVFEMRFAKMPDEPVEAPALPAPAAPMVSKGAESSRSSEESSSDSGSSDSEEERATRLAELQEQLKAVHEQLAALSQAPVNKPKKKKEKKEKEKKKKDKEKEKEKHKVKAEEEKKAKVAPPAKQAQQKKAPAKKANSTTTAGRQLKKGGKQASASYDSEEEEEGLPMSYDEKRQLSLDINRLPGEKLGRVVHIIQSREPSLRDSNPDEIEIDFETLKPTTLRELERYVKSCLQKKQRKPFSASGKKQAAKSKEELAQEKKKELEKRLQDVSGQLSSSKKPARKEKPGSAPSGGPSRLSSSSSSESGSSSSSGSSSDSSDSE
# Sequence of UniProt Q9H0E9 (Q9H0E9 whole entry, looked up): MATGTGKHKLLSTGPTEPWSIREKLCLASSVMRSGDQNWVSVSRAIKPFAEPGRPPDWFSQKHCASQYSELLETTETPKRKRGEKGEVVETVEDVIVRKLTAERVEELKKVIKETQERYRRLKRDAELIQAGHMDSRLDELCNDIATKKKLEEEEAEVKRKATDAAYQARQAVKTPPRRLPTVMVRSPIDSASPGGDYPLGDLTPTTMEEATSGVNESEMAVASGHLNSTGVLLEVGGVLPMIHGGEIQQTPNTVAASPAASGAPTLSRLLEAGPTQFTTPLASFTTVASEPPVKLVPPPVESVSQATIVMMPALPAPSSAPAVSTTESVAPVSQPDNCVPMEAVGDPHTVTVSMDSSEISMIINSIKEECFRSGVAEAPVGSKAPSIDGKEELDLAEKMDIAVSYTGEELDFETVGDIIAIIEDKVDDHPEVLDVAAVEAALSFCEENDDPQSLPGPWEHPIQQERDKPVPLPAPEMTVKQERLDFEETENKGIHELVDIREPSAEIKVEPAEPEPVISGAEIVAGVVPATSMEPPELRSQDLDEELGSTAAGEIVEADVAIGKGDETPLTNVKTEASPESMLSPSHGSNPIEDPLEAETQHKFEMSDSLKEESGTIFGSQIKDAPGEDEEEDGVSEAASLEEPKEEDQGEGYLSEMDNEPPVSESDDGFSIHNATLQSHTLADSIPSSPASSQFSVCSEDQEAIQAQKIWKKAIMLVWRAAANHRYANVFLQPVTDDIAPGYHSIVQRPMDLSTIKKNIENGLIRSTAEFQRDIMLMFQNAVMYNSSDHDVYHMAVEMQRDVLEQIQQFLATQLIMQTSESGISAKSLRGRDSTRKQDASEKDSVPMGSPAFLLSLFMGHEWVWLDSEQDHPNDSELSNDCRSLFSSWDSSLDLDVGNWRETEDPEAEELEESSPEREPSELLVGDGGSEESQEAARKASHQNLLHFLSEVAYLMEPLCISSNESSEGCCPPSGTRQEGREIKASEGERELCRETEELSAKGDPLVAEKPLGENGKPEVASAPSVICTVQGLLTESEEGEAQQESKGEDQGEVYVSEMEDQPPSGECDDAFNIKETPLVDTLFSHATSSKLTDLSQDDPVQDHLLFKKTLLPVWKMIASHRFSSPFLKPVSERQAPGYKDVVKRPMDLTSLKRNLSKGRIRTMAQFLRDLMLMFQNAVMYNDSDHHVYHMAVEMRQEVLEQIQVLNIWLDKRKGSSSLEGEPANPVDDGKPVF
# Sequence of UniProt Q16186 (Q16186 whole entry, looked up): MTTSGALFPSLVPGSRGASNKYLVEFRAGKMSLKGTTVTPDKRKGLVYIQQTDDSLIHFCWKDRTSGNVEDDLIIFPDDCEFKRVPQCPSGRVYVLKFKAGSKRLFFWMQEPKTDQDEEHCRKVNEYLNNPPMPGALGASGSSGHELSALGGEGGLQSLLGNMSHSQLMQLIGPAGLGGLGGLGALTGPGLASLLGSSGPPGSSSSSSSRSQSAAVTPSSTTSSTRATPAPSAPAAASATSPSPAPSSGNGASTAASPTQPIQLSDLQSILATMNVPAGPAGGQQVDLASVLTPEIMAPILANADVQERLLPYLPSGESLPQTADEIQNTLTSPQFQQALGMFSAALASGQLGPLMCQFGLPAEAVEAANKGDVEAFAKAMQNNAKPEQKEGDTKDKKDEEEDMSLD
# Sequence of UniProt Q8WUW1 (Q8WUW1 whole entry, looked up): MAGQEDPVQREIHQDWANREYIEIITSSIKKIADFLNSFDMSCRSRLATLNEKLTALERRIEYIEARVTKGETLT
# Sequence of UniProt Q92934 (Q92934 whole entry, looked up): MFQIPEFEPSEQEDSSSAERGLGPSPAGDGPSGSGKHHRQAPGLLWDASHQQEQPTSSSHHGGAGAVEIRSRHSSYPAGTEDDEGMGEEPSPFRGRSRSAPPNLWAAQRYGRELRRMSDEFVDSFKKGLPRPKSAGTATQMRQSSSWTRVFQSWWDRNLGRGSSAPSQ
# Sequence of UniProt Q8NFV4 (Q8NFV4 whole entry, looked up): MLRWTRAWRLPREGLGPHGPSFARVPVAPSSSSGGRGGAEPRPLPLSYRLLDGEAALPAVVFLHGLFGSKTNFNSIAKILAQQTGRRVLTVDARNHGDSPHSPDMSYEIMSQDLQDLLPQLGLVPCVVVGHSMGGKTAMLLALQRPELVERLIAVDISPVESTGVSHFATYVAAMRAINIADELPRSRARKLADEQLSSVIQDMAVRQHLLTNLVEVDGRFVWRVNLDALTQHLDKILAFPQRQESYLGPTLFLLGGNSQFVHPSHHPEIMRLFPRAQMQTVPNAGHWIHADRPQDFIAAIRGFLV
Target,log2 fold change (bafetinib),log2 fold change [1],log2 fold change (nilotinib),log2 fold change [2],log2 fold change (dasatinib),log2 fold change [3],log2 fold change [4],log2 fold change [5],log2 fold change (tipifarnib),log2 fold change (mubritinib)
B4GALNT1 (UniProt Q00973),0.141,-0.042,0.083,0.012,0.076,-0.125,-0.128,0.036,0.025,0.015
ALDH6A1 (UniProt Q02252),-0.045,-0.103,-0.003,0.018,-0.204,-0.015,-0.019,-0.019,0.01,-0.528 (active)
BRD8 (UniProt Q9H0E9),-0.032,-0.072,-0.01,-0.055,0.057,-0.019,0.018,-0.028,0.054,0.011
ALDH1B1 (UniProt P30837),0.03,-0.018,0.003,0.014,-0.113,0.131,0.022,0.034,-0.018,0.059
ARFGEF1 (UniProt Q9Y6D6),0.052,0.006,-0.024,0.014,-0.026,0.008,0.005,0.047,0.009,-0.021
ATP12A isoform 2 (UniProt P54707),0.026,0.011,0.02,-0.007,0.022,0.007,0.066,0.04,0.016,0.018
AARSD1 isoform 3 (UniProt Q9BTE6),0.009,0.065,-0.013,-0.038,-0.062,0.031,-0.004,0.002,0.022,0.064
ACAD9 (UniProt Q9H845),-0.061,-0.022,0,0.021,0.125,-0.023,0.047,0.014,0.055,0.067
AP2A1 (UniProt O95782),0.052,0.024,-0.008,-0.008,0.045,-0.079,-0.007,-0.066,-0.051,-0.011
AUP1 (UniProt Q9Y679),-0.023,0.11,-0.102,-0.055,-0.097,0.018,0.01,-0.03,-0.106,0.033
BRD3 (UniProt Q15059),-0.152,-0.002,-0.088,-0.031,-0.319,-0.138,-0.05,0.086,-0.126,0.047
ATP6V0A2 (UniProt Q9Y487),-0.041,0.007,0.035,0.006,-0.006,-0.077,-0.019,0.027,0.008,-0.019
ABHD17A isoform 2 (UniProt Q96GS6),-0.051,0.044,-0.054,0.047,-0.023,0.018,0.028,0.068,-0.042,0.061
ATP1A1 (UniProt P05023),0.018,0.102,0.062,0.008,0.07,0.005,0.04,0.001,-0.011,0.023
ARL6IP4 (UniProt Q66PJ3),-0.042,0.002,-0.012,-0.459 (active),0.016,0.013,0.112,-0.038,0.019,0.023
ALG11 (UniProt Q2TAA5),-0.078,0.086,0.001,-0.037,0.005,0.129,-0.072,0.028,-0.016,0.066
BECN1 (UniProt Q14457),0.063,-0.032,0.032,-0.025,-0.072,0.076,-0.015,-0.038,-0.003,0.023
ACBD6 (UniProt Q9BR61),-0.058,0.063,0.017,-0.085,-0.23,0.057,-0.053,0.056,-0.072,-0.085
AKAP8 (UniProt O43823),-0.051,-0.008,-0.001,-0.044,-0.155,-0.042,-0.007,-0.049,0.022,0.028
ADRM1 (UniProt Q16186),0.238 (active),0.072,0.028,0.063,-0.036,0.006,-0.061,-0.003,0.01,-0.006
BRK1 isoform 2 (UniProt Q8WUW1),-0.043,0.007,0.02,-0.051,0.054,-0.051,0.047,0.186,-0.049,0.002
ACADVL isoform 3 (UniProt P49748),-0.093,0,0.032,0.02,-0.016,-0.007,0.022,0.026,-0.01,0.071
BAD (UniProt Q92934),-0.151,-0.046,0.034,0.009,0.092,-0.069,0.077,0.076,-0.005,-0.046
ATP6V1F isoform 2 (UniProt Q16864),0,-0.053,0.078,-0.03,0.034,-0.028,0.101,0.132,0.32,0.045
BTBD6 (UniProt Q96KE9),-0.007,0.011,0.277,-0.044,0.008,-0.098,0.239,-0.003,-0.121,0.153
AK6 (UniProt Q9Y3D8),0.021,-0.018,-0.141,-0.143,-0.288,-0.015,0,0.025,-0.144,-0.114
ARMC8 (UniProt Q8IUR7),0.021,-0.026,-0.036,0.038,-0.082,-0.008,-0.019,-0.112,0.007,-0.053
AP2B1 isoform 2 (UniProt P63010),0.024,-0.01,-0.019,0.019,0.035,-0.032,-0.029,0.004,-0.014,-0.01
ABHD11 (UniProt Q8NFV4),0.011,0.175,0.003,-0.006,0.073,0.083,0.024,0.025,0.174,-0.235
